Here are results for 36 compounds from PubChem BioAssay (NCATS).

Results filed as inconclusive are left out. A number with no mark means an inactive call. Active and inactive are the calls of the source. The call rests on the fitted dose curve; in most records, active means well fitted curve in the direction sought with a large enough effect; inconclusive means small, poorly fitted or top-dose-only effect, or another doubt; inactive means no such curve, though single readings can be large; an effect the other way counts as inactive or inconclusive.

Assay [1] in a line: Viability qHTS for spleen associated tyrosine kinase inhibitor (SYKi) drug resistant MV4-11 cells (AID 1963824). Further: nearly all actives have a fitted effect of over 35% in size. Put shortly: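 SYK-inhibitor-resistant MV4-11 AML cells were seeded at 500 per well onto compound and cultured 72 hours (37 °C, 5% CO2). CellTiter-Glo was then added, and after 10 min at room temperature, luminescence gave viability.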
Assay [2] can be described thus: Cellular viability qHTS for adrenocortical cancer (ACC) cell line SW-13 (AID 1963989). Further: nearly all actives have a fitted effect of over 65% in size.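 On activity (max response): cells grown in serum-free medium with ITS supplement; on the % scale 0 is the no-effect control and ±100 the full control effect.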 The note with it: SW-13 ACC cells viability, CellTiter-Glo, 48 h; activity (max response): hits give low values. Put shortly:
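Here, serum-free SW-13 cultures were dosed up to 46 uM. Following 48 h, ATP-dependent luminescence (CellTiter-Glo) reported viable cells, and logistic modeling produced IC50 values.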

The nature of assay [3]: Cellular viability qHTS for adrenocortical cancer (ACC) cell line NCI-H295R (AID 1963990). Further: nearly all actives have a fitted effect of over 60% in size. The procedure, abridged:
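Viability of NCI-H295R after 48 h of treatment (final up to 46 uM) measured through cellular ATP luminescence.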
In general terms: qHTS replaces the single test concentration by a dilution series.
Potency means the concentration at half of the fitted maximal effect.

For `CN[C@@H]1[C@@H](O)[C@@H](O[C@@H]2[C@@H](O)[C@H](O[C@H]3O[C@H](CN)[C@@H](O)[C@H](O)[C@H]3O)[C@@H](N)C[C@H]2NC(=O)C(O)CN)OC[C@]1(C)O` (some centres undefined), the Potency entry in assay [1] was “inactive”. Further, the activity (max response) in assay [2] was -3.06%.

Take `CN[C@@H](C)C(=O)N[C@@H]1C(=O)N(Cc2c(C)ccc3ccccc23)c2ccc(C#N)cc2N(C(C)=O)[C@H]1C`: in assay [1], the Potency was 13.2 µM (active). The activity (max response) in assay [2] is 3.96%.

Regarding `CCCC[C@@H](C=O)NC(=O)[C@H](CC(C)C)NC(=O)OCc1ccccc1`, the Potency in assay [1] is 18.6 µM (active). Further, the activity (max response) in assay [2] was -4.14%.

For `COc1cc(S(C)(=O)=O)ccc1Nc1nc2ccc(-c3ccc(NC(=O)[C@H](C)c4ccc(F)cc4)cc3)cn2n1`, the Potency in assay [1] was 0.468 µM (active). In addition, in assay [2], the activity (max response) was -19.6%.

For `CC(C)n1c(/C=C/[C@H](O)C[C@H](O)CC(=O)O)c(-c2ccc(F)cc2)c2ccccc21`, the Potency is 1.32 µM (active) in assay [1] and 17.8 µM (active) in assay [2].

Turning to `NC(=O)c1cc(F)cc2c1C(=O)N(C1CCN(C3CCC(F)(F)CC3)CC1)C2`, in assay [1], the Potency result was “inactive”. In assay [2], the activity (max response) is -0.81%.

For the compound `C[C@]12CCC(=O)C=C1CC[C@H]1[C@@H]3CC[C@](O)(C(=O)CO)[C@@]3(C)C[C@H](O)[C@@]12F`, the Potency entry in assay [1] is “inactive”. Further, in assay [2], the activity (max response) is 6.22%.

As to `COc1ccccc1N1CCN(CCCNc2cc(=O)n(C)c(=O)n2C)CC1`, in assay [1], the Potency entry is “inactive”. Besides, in assay [2], the activity (max response) was 2.85%.

Turning to `Cc1cc(-c2cnn3c(NCC4CC(C)(O)C4)cc(Oc4cccnc4)nc23)ccc1C(=O)NC1CC1` (centres undefined), the Potency in assay [1] is 0.118 µM (active). Moreover, in assay [2], the activity (max response) is -6.44%.

As to `O=C1c2ccccc2CCc2ccccc21`, the Potency entry in assay [1] is “inactive”. Further, the activity (max response) in assay [2] is 4.16%.

Turning to `CC(Nc1ncnc2nc[nH]c12)c1cc2cccc(Cl)c2c(=O)n1-c1ccccc1` (centres undefined), in assay [1], the Potency was 2.59 µM (active). The activity (max response) in assay [2] was -2.7%.

As to `CCOC(=O)[C@H]1O[C@@H]1C(=O)N[C@@H](CC(C)C)C(=O)NCCC(C)C`, the Potency in assay [1] was 5.9 µM (active). Besides, in assay [2], the activity (max response) was -2.38%.

As to `C=CC(=O)Nc1cccc(Oc2nc(Nc3ccc(N4CCN(C)CC4)c(F)c3)nc3[nH]ccc23)c1`, the Potency in assay [1] is 0.525 µM (active); in assay [2], 2.82 µM (active).

As to `CCCCCCCCCCCCCC[N+](C)(C)C`, the Potency is 1.33 µM (active) in assay [1] and 4.61 µM (active) in assay [2].

Regarding `CS(=O)(=O)c1ccc(-c2nnc(/C=C/c3nnc(-c4ccc(C#N)cc4)o3)n2-c2ccccc2Cl)nc1`, the Potency in assay [1] was 14.8 µM (active). Also, the activity (max response) in assay [2] was -6.81%.

Take `CC1(C)O[C@@H]2C[C@H]3[C@@H]4CCC5=CC(=O)CC[C@]5(C)[C@@]4(F)[C@@H](O)C[C@]3(C)[C@]2(C(=O)CCl)O1`: the Potency in assay [1] is 18.8 µM (active). Moreover, the activity (max response) in assay [2] was 9.64%.

Turning to `NCC(=O)Nc1cncc(-c2nn3c(=O)cc(N4CCNCC4)nc3s2)c1`, the Potency entry in assay [1] is “inactive”. The activity (max response) in assay [2] is -17.3%.

With `COc1cc(NC(C)CCCN)c2ncccc2c1` (centres undefined), the Potency in assay [1] was 5.31 µM (active); in assay [2] it was 4.61 µM (active).

`CO[C@H]1/C=C/O[C@@]2(C)Oc3c(C)c(O)c4c(O)c(c(/C=N/N5CCN(C)CC5)c(O)c4c3C2=O)NC(=O)/C(C)=C\C=C\[C@H](C)[C@H](O)[C@@H](C)[C@@H](O)[C@@H](C)[C@H](OC(C)=O)[C@@H]1C`: the Potency in assay [1] is 18.6 µM (active). Also, the activity (max response) in assay [2] is -27.5%.

For `CC(NN)c1ccccc1` (centres undefined), the Potency entry in assay [1] is “inactive”. The activity (max response) in assay [2] was -4.01%.

For the compound `O=C(NO)C1(CS(=O)(=O)c2ccc(Oc3ccc(Cl)cc3)cc2)CCOCC1`, the figures for the Potency in assay [1] and in assay [2] were 16.6 µM (active) and 25.1 µM (active), respectively.

In the case of `O=C(O)C[C@H]1CCc2c1[nH]c1ccc(OCc3ccc(C4CCCC4)c(C(F)(F)F)c3)cc21`, the Potency in assay [1] was 7.42 µM (active). For the same compound, in assay [2], the activity (max response) was 5.55%.

On to `CC(C)(C)CC(C)(C)c1ccc(O)c(Cc2ccc(Cl)cc2Cl)c1`, for which the Potency in assay [1] is 15 µM (active); in assay [2], 16.4 µM (active).

Consider `CCCCNc1c(C(=O)OCC)c(C)nc2c1cnn2CC`, for which, in assay [1], the Potency result is “inactive”. Further, in assay [2], the activity (max response) is -16.9%.

In the case of `CC(C)C(=O)Nc1cccc(C2CN3CCSC3=N2)c1` (centres undefined), in assay [1], the Potency entry is “inactive”. Besides, the activity (max response) in assay [2] is -3.96%.

Regarding `COc1ccc(S(=O)(=O)N2CCc3cccc(-c4ccncc4)c32)cc1`, the results for the Potency in assay [1] and in assay [2] were 0.833 µM (active) and 0.316 µM (active), respectively.

Take `Cc1ccc(N)cc1O`: the Potency in assay [1] was 9.69 µM (active). Further, in assay [2], the activity (max response) was 2.63%.

Regarding `CC(C)C[C@@H]1NC(=O)[C@@H](C(C)C)NC(=O)[C@@H]2CCCN2C(=O)[C@@H](CC(=O)O)NC(=O)[C@@H](Cc2c[nH]c3ccccc23)NC1=O`, in assay [1], the Potency was 9.34 µM (active). Besides, in assay [2], the activity (max response) was -0.875%.

With `NS(=O)(=O)c1cc2c(cc1Cl)CN(C1CCCCC1)C2=O`, in assay [1], the Potency result is “inactive”. Further, in assay [2], the activity (max response) is 0.796%.

With `CN1CCN(CCCNc2ncc(Cl)c(-c3cc4c(C(=O)NC5CC5)cccc4s3)n2)CC1`, in assay [1], the Potency was 18.6 µM (active). The activity (max response) in assay [2] was 0.565%.

Consider `CC(C)C(=O)OCc1cccc(OC(=O)[C@@H]2N3C(=O)[C@@H](NC(=O)Cc4ccccc4)[C@H]3SC2(C)C)c1`, for which the Potency in assay [1] was 7.5 µM (active). In assay [2], the activity (max response) was 14.5%.

Turning to `C/C(=C(\CCO)SS/C(CCO)=C(\C)N(C=O)Cc1cnc(C)nc1N)N(C=O)Cc1cnc(C)nc1N`, in assay [1], the Potency entry is “inactive”. Further, the activity (max response) in assay [2] was 7.36%.

For the compound `O=C1C(O)=C(O)C(=O)C(O)=C1O`, in assay [1], the Potency entry is “inactive”. In addition, the activity (max response) in assay [2] is 13.8%.

`COc1cc2c(cc1OC)[C@@H]1CC(=O)[C@@H](CC(C)C)CN1CC2`: in assay [1], the Potency result was “inactive”. In assay [2], the activity (max response) was -4.64%.

As to `CN(C)C/C=C/C(=O)Nc1ccc(C(=O)N2CCC[C@@H](Nc3ncc(Cl)c(-c4c[nH]c5ccccc45)n3)C2)cc1`, the Potency was 0.0934 µM (active) in assay [1], 0.251 µM (active) in assay [2] and 10 µM (active) in assay [3].

Regarding `C[n+]1c2cc(N)ccc2cc2ccc(N)cc21` (tested in a mixture with another compound), the Potency in assay [1] was 1.88 µM (active); in assay [2], 2.31 µM (active); in assay [3], 1.3 µM (active).
